Sampled rows, rich in hits. Any-hit rate of the full collection: about 3.3%.
esBAF inh = SWI/SNF esBAF complex inhibition; mouse ES cells, Bmi1-luciferase knock-in reporter, 24 h; 100% = twice the neutral-well signal; reporter increase, % at 12.5 µM; hit rate 2% among 350,000; in the data active means activation above about 40%; inconclusive means no clear call, values can overlap the other calls;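 further: 0% = median of the plate's neutral control wells and 100% = double that signal; a rise in the Bmi1 reporter signal indicates esBAF inhibition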
MITF act = MITF TRPM1 promoter activation in melanoma cells; SK-MEL-5 TRPM1-promoter luciferase, 24 h; % of positive control, neutral wells = 0; activation, % at 12.5 µM; hit rate 0.75% among 300,000; AID 588334;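 active means mean activation of at least 80% with every replicate also reaching 80%; inconclusive means mean reaches 80% but some replicate falls short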;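 further: 0% = neutral control wells and 100% = parthenolide positive control wells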
Wnt act = activates Wnt/beta-catenin signaling in a reporter cell assay; activator, plate reader; hit rate 1.2% among 300,000; activation, % at 9.35 µM; AID 743398; in the data active means activation above about 30%, passing the limit was not always enough; inconclusive means no clear call, values can overlap the other calls;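 further: 0% = neutral control wells and 100% = positive control wells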
C2C12 statin = protects C2C12 myotubes from simvastatin toxicity; hit rate 0.78% among 330,000; ATP luminescence, 48 h; scaled: DMSO 0, geranylgeraniol control 100; rescue of ATP level, % at 7.49 µM;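 active means mean ATP rescue above about 67%, or every replicate alone reaching that limit, limit read from the data, passing the limit was not always enough; inconclusive means no clear call, values can overlap the other calls; inactive means mean under the limit and some replicate under it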;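 further: myotubes were challenged with 10 µM simvastatin during compound exposure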
FXN GAA850 act = activators of GAA850 frataxin (FXN) promoter; HEK293 lucGAA850 FXN promoter luciferase reporter, 24 h; percent of 10 µM SAHA response; activation, % at 6 µM; hit rate 0.56% among 360,000; AID 540364;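 active means activation above the average of all compounds screened plus 3 SD, cutoff fixed separately per campaign, cut at about 7.5% in these data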;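 further: 0% = DMSO wells and 100% = 10 µM SAHA wells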
The depositor's hits bear a star; ? = inconclusive; . = not tested or not shown.

SMILES	esBAF inh	MITF act	Wnt act	C2C12 statin	FXN GAA850 act
COc1ccc(C(=O)O/N=C(\N)c2ccc(Br)cc2)cc1	59*	57	35*	-2	4
O=C(C[C@H]1C[C@H]2c3cc(NC(=O)Nc4ccccc4F)ccc3O[C@H]2[C@H](CO)O1)NCc1ccc2c(c1)OCO2	-4	.	.	9	.
COc1ccc(NC(=O)N(C)C[C@H]2Oc3c(NC(=O)Nc4ccc(C(F)(F)F)cc4)cccc3C(=O)N([C@@H](C)CO)C[C@H]2C)cc1	-9	.	.	.	.
NC(=O)c1ccccc1N/C=C/C(=O)c1cccs1	-8	35	.	-28	2
C[C@H](CO)N1C[C@H](C)[C@@H](CN(C)C(=O)Cc2ccccc2)OCCCC[C@H](C)Oc2ccc(N(C)C)cc2C1=O	0	.	.	-7	.
C[C@H]1CN([C@@H](C)CO)C(=O)c2cccc(NC(=O)Nc3ccc(C(F)(F)F)cc3)c2O[C@H]1CN(C)Cc1ccc2c(c1)OCO2	10	.	.	18	.
Cc1cc(C(=O)Cn2nc(C(=O)O)c3ccccc3c2=O)c(C)n1CC(F)(F)F	44*	?	-2	13	2
Cc1nnc(C)n1/N=C/c1cccnc1	-4	-1	-1	27	-2
COc1ccccc1-c1nc(SCc2ccccn2)n[nH]1	60*	-3	3	-13	5
O=C(Nc1ccc2c(c1)oc1ccccc12)N1CCOCC1	60*	56	.	-30	3
O=C(C[C@@H]1C[C@@H]2c3cc(NC(=O)Nc4ccccc4F)ccc3O[C@@H]2[C@H](CO)O1)NCc1ccncc1	1	.	.	4	.
O=[N+]([O-])c1cccc(-c2nc(-c3ccncc3)no2)c1	35	43	0	19	1
Cc1cccc(C(=O)OCC(=O)c2ccc3c(c2)OCCO3)c1O	28	50	?	-6	3
CC(=O)Nc1ccc2c(c1)C(=O)N(C)[C@H]1CC[C@H](CC(=O)Nc3cn(C)nc3C)O[C@H]1CO2	-2	.	.	11	.
C[C@@H](NC(=O)C[C@H]1C[C@H]2c3cc(NC(=O)CC4CC4)ccc3O[C@H]2[C@@H](CO)O1)c1ccccc1	-2	.	.	-1	.
Cc1ccc(S(=O)(=O)N[C@@H]2CC[C@@H](CCNS(=O)(=O)Cc3ccccc3)O[C@H]2CO)cc1	-9	.	.	1	.
CC(=O)OCCCNc1cc(Sc2ccc(Cl)cc2)c2nonc2c1[N+](=O)[O-]	.	-75	.	.	3
COc1ccc(CCNC2CC(=O)N(CCc3ccccc3)C2=O)cc1OC (configuration not stated)	6	4	42*	8	-1
Cc1cccc(C)c1N1C(=O)CC(N(O)c2ccccc2)C1=O (configuration not stated)	-4	10	-6	15	1
CCOc1ccccc1-c1nc(-c2ccncc2)no1	35	25	.	2	0
O=C(Nc1nnc(Cc2ccccc2)s1)c1cccs1	44*	46	.	3	3
CCC(=O)N(C)C[C@H]1Oc2cc(-c3cncnc3)ccc2S(=O)(=O)N([C@@H](C)CO)C[C@H]1C	-1	.	.	13	.
Cc1cccc(NC(=O)c2ccc(S(=O)(=O)NCc3ccco3)cc2)n1	56*	49	-1	-3	1
CCOC(=O)C1CCCN(C(=O)c2ccc3nc(-c4cccc(OC)c4)oc3c2)C1 (configuration not stated)	48*	26	17	9	-2
COc1ccc(CC(N)c2csc(NC(=O)Nc3ccc(OC)cc3)n2)cc1 (configuration not stated)	5	.	-1	-11	1
SMILES	esBAF inh	MITF act	Wnt act	C2C12 statin	FXN GAA850 act
c1ccc(-c2nc(-c3ccco3)cs2)nc1	34	91*	3	?	2
CN1CCN(c2ccc(NC(=S)NC(=O)c3cccc4c(Br)cccc34)cc2)CC1	-1	7	-2	126*	2
CCOc1ncnc2c1[nH]c1ccccc12	20	13	2	131*	-1
O=C(Nc1ccc(F)cc1)Nc1ccc2c(c1)CCC2	.	?	?	.	4
COc1ccc(-c2csc(/N=C/N(C)C)n2)cc1OC	.	45	23	.	6
CSc1nc2sc3c(c2c(=O)n1C)CCC3	6	-11	0	-4	3
Fc1ccccc1CSCc1nc2ccccc2[nH]1	64*	90*	2	3	2
c1ccc(COc2ccc3nocc3c2)cc1	104*	117*	32*	-16	5
COc1ccc(CC(N)c2csc(NC(=O)c3cc(C(C)(C)C)oc3C)n2)cc1 (configuration not stated)	53*	.	-3	4	1
COc1ccc(CCNC(=O)C2CCC(CNc3c(N4CCCC4)c(=O)c3=O)CC2)cc1OC (configuration not stated)	-1	-8	-1	86*	2
CCCOc1ccc(-c2csc(N)n2)cc1[N+](=O)[O-]	.	99*	-2	.	6
CCOc1cc(/C=N/Nc2nnc(C)n2N)ccc1O	-4	.	3	-1	0
O=C(/C=C/c1ccoc1)c1ccccc1O	.	-6	0	.	0
O=C(C[C@@H]1CC[C@H](NC(=O)c2ccncc2)[C@H](CO)O1)Nc1ccccc1	3	.	.	-3	.
COc1ccc(NC(=O)Nc2ccc3c(c2)C(=O)N([C@@H](C)CO)C[C@@H](C)[C@@H](CN(C)Cc2ccc(C(=O)O)cc2)OCCCC[C@@H](C)O3)cc1	-2	.	.	.	.
COc1ccc(CN2CCn3ncc(C(=O)Nc4cccc(C)c4)c3C2=O)cc1	15	.	0	124*	2
Cc1cc(C(=O)N/N=C/c2ccc3c(c2)OCO3)c(C)n1-c1ccc(F)cc1	.	-1	-1	.	2
Cc1cc(C)c2c(n1)sc1c(=O)n(CC(=O)c3ccccc3)cnc12	47*	.	?	-5	0
O=C(O)c1ccc(-c2noc(-c3cccc(Cl)c3)n2)cc1	63*	87*	17	-36	2
Cc1nc2nc(N)nc(OCc3ccccc3)c2nc1C	.	.	50*	.	0
COC(=O)c1ccc(NC(=O)c2ccc(OC(C)=O)c(OC)c2)cc1	50*	49	-1	-17	4
COCCn1c(C)cc(C(=O)COC(=O)c2ccccc2Br)c1C	-80	-81	-8	6	-14
C[C@H](CO)N1C[C@H](C)[C@@H](CN(C)Cc2cccnc2)OCc2ccccc2-c2c(n(C)c3ccccc23)C1=O	0	.	.	.	.
Cc1cc(OCc2ccc(C(=O)NN=C3CCCC3)cc2)ccc1Cl	.	27	46*	.	2
CCCC(=O)Nc1ccc2c(c1)C(=O)N(C)C[C@H](OC)[C@@H](C)CN(Cc1cncnc1)[C@@H](C)CO2	-3	.	.	-6	.
Cc1nn(-c2ccc3ccccc3c2)c(=O)c2ccccc12	.	55	61*	.	4
O=C(COc1ccccc1)Nc1ccc(Cl)cn1	21	41	7	1	2
COCCNC(=O)C[C@@H]1C[C@@H]2c3cc(NS(C)(=O)=O)ccc3O[C@@H]2[C@H](CO)O1	-2	.	.	-8	.
CN1CCCN(C(=O)c2ccc(Br)s2)CC1	0	4	0	2	-2

Assay outcomes from PubChem.
